Molecules are shown by their SMILES. In all, about 47,000 compounds went through this assay and about 3,100 (6.6%) were called active. Rule as the data show it: active = inhibition above about 30%; inactive = the rest. For the sample, actives were picked, then their nearest neighbours and some compounds at random.

For this experiment, the target named is Ubiquitin carboxyl-terminal hydrolase 17-like protein 5 (Homo sapiens) (UniProt A8MUK1). Briefly: inhibitors of human USP17 deubiquitinase (AID 1645855). Particulars: purified USP17, Ub-rhodamine cleavage fluorescence, 3 h; at 50 µM; hits give high values.
Chain of Ubiquitin carboxyl-terminal hydrolase 17-like protein 5 (Homo sapiens) (A8MUK1 whole entry, looked up): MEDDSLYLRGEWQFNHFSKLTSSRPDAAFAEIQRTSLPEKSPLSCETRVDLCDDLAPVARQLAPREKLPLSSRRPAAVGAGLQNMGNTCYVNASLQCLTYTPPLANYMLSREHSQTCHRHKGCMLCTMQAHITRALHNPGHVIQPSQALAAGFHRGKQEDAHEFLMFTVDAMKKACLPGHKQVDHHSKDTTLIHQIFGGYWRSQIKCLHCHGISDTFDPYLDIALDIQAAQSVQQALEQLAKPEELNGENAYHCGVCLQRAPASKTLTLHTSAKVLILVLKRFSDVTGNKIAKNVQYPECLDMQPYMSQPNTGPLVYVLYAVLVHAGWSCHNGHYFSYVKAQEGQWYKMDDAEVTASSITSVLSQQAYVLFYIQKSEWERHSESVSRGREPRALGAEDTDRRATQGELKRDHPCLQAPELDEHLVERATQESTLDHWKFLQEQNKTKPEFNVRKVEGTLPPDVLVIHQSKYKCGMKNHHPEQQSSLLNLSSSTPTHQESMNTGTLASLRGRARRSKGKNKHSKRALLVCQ
Consider `C=C(NC(=O)/C(C)=C/C=C\CCCCCC(C)C)C(=O)N/C(=C/OC)C(=O)OC`, for which the inhibition (in general, the change of the read-out against control, counted positive when it falls) was -61.8% (inactive).

For `Cc1ccc(Cn2c(C)c(CNCCC3=CCCCC3)c(C(=O)O)c2C)cc1`, the inhibition is 7.92% (inactive).

`CCCOc1ccc(-c2csc3ncn(CCc4ccccc4)c(=O)c23)cc1`: the inhibition was 13.1% (inactive).

With `O=C(c1cc(Cl)ccc1F)N1CCC(c2nc(C3CC3)n[nH]2)CC1`, the inhibition is -2.96% (inactive).

With `COc1ccccc1CN1C(=O)c2cc3occc3n2CC1(C)C(=O)NC1CCCCC1` (stereo not given), the inhibition is 6.42% (inactive).

On to `Cn1c(=O)n(CCCO)c(=O)c2c1nc1n2CCCN1c1ccccc1`, for which the inhibition is 9.32% (inactive).

`CC(C)c1ccc(OCC(=O)NCc2nnnn2-c2ccc(Cl)cc2)cc1`: the inhibition was 11.8% (inactive).

Take `CC1=C(C(=O)Nc2ccccc2)C(c2ccc(OCc3c(Cl)cccc3Cl)cc2)n2ncnc2N1` (stereo not given): the inhibition is 69.4% (active).

With `COc1cccc(Cc2cncc(C(=O)N3CCNC(=O)C3)c2)c1`, the inhibition is 6.62% (inactive).

Regarding `COc1ccc(CNC(=O)c2cccc3cccnc23)cc1`, the inhibition was 40.3% (active).

As to `O=C(NCC1CC1)c1ccc2c(c1)nc1n2CCN(Cc2ccccn2)C1=O`, the inhibition was -18.5% (inactive).

In the case of `Cc1cccc(-c2nnc3ccc(N4CCC(C(=O)NC(C)Cc5ccco5)CC4)nn23)c1` (stereo not given), the inhibition was 48.5% (active).

`COc1ccc(NC(=O)c2sc(N3CCOCC3)nc2-c2ccccc2)c(OC)c1`: the inhibition is 52.7% (active).

With `O=C(NC1CCCC1)C1c2cc(Br)ccc2OCC(=O)N1C1CCCC1` (stereo not given), the inhibition was -0.00685% (inactive).

Turning to `O=C(Cc1c[nH]c2ccccc12)N1CCc2cc(-c3ccno3)ccc21`, the inhibition is -26.7% (inactive).

Consider `CCN1CCC2(CC1)OC(=O)C(C)=C2C(=O)Nc1cc(C)ccc1C`, for which the inhibition is -4.59% (inactive).

With `COc1ccc(-c2cc(C(=O)N3CCCC3c3cc(C)on3)no2)cc1` (stereo not given), the inhibition is 0.23% (inactive).

With `O=C(Cc1ccccc1Cl)Nc1ccc(N2CCOCC2)cc1`, the inhibition is 31.6% (active).

Regarding `CC(=O)c1cccc(NC(=O)c2cccc(-c3nc(-c4ccccc4)no3)c2)c1`, the inhibition is 1.73% (inactive).

Consider `Cc1ccc(-c2nc(-c3cccc(-c4ccnn4C)c3)no2)cc1`, for which the inhibition was 5.04% (inactive).

In the case of `CN1C[C@@H](NC(=O)c2ccc(F)cc2)C[C@H]1c1nc(-c2cccnc2)no1`, the inhibition was -2.42% (inactive).

As for `CCc1ccc(NC(=O)Cn2cnc(S(=O)(=O)N3CCOCC3)c2)cc1`, the inhibition was 24.3% (inactive).

For the compound `O=C(c1cc2ccccc2[nH]1)N1CCCC2(COCCN(c3cccnc3)C2)C1` (stereo not given), the inhibition is 16.4% (inactive).

Regarding `O=C(NCc1ccccc1)c1noc2c1CCc1sccc1-2`, the inhibition is 4.73% (inactive).

With `O=C(CCc1nnc2ccc(N3CCCC3)nn12)NCc1ccc(F)cc1`, the inhibition was 11.5% (inactive).

Source of the values: PubChem BioAssay AID1645855 (Buhrlage Lab, Dana-Farber Cancer Institute and Novartis …, 2021).
